This is an account of results in publication PMC7819943, “Rice protein-binding microarrays: a tool to detect cis-acting elements near promoter regions in rice”.

In all, about 39,000 sequences were measured (“fluorescence intensity (a.u.)”: median about 4,300, highest 2% from about 39,000 on). This is one part of a sample in which the highest values are shown more often than they occur.

This assay deals with T1, OsSMF1 (Oryza sativa, UniProt Q6ZLB0 1-436).
T1 sequence: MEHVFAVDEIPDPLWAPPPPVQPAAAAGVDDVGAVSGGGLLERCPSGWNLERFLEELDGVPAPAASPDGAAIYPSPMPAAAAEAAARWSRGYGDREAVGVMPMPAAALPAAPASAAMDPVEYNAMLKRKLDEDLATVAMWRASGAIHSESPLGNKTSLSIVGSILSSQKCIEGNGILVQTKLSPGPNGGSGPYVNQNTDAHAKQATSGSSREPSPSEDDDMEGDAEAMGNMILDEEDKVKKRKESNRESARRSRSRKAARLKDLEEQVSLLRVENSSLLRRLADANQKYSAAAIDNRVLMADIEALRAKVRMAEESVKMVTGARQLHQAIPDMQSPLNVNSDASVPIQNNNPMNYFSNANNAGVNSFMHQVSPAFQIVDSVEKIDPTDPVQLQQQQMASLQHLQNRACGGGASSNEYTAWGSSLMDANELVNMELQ
Put plainly: protein-binding microarray (RPBM); PBS, 2% BSA, 51.3 ng/ul salmon testes DNA, 50 uM zinc acetate, 200 nM TF, 25 C, 1 h; high values mean tight binding. Conditions: protein: recombinant; tags: N-terminal polyhistidine and DsRed monomer fusion (pET32a); chain copies: 2; label: CyDye5-dUTP incorporated in the synthesized complementary strand; 3' TTTTT single-stranded linker to array surface; dsDNA, one strand shown. In a few lines: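 Transcription factors, each fused N-terminally to a polyhistidine tag and DsRed, were expressed in E. coli BL21-CodonPlus and purified on Ni–NTA. A custom Agilent array was made double-stranded by primer extension with Cy5-dUTP and blocked with 2% BSA. It was incubated with 200 nM protein in PBS, 2% BSA, salmon testes DNA and 50 µM zinc acetate at 25 °C for 1 h, then washed. The binding signal is per-feature fluorescence intensity (arbitrary units) read on an Axon 4000B scanner.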
As for “ACAATACTACTATTTTATCATGACGATGACTGGAACTCCACGGAGTCACCTAGTGCAG”, the binding signal was 4440 fluorescence intensity (a.u.).
The value for “GGAGCTGAGGAGGGACAGCGAGCCAGCGAGGGAGGTGGGGCGGAGTCACCTAGTGCAG” was 3160 fluorescence intensity (a.u.); that for “CTAAAACTCAACATATAAACATGCCACCTCATCATCTATACGGAGTCACCTAGTGCAG” was 7400 fluorescence intensity (a.u.); that for “TTCGTCCGTGCGTGCGTGCGTGCGCGACTCGCTCTCACACCGGAGTCACCTAGTGCAG” was 10700 fluorescence intensity (a.u.).
Then “AACTTTGTTGTTGATGACGTTTTCAGTTGAAGTCGTTCACCGGAGTCACCTAGTGCAG”, with 7120 fluorescence intensity (a.u.).
The value for “GAGCGCTGCGTGCGCGCGCGTCCGCGGCCACGCCATCCGCCGGAGTCACCTAGTGCAG” was 4600 fluorescence intensity (a.u.); that for “TCCATGCTGGTTTTAGTCCTACGTGACAATACAGTCAGCACGGAGTCACCTAGTGCAG” was 5640 fluorescence intensity (a.u.); that for “CTGTATTCATTAGGGTGGGACTGTATACTATAGTTATTATCGGAGTCACCTAGTGCAG” was 3190 fluorescence intensity (a.u.).
For “TCTACTGTGTGTGTGTGTGTGTGTGTTCACTACTGGATAGCGGAGTCACCTAGTGCAG”, the binding signal is 3160 fluorescence intensity (a.u.).
On to “GTATTGATGTTCTTACCATAAAAGTAACTCCATGAAAGAACGGAGTCACCTAGTGCAG”, for which the binding signal was 41100 fluorescence intensity (a.u.).
“AGAAGAGGTGATGTATAAAACATGTCACGATTTAATATCTCGGAGTCACCTAGTGCAG”: the binding signal was 4070 fluorescence intensity (a.u.).
For the sequence “TAAATAATTGCCATTGCCATGCTGCCACGTGTCATGGGACCGGAGTCACCTAGTGCAG”, the binding signal is 49900 fluorescence intensity (a.u.).
Consider “CGTGAAAGTGCTTCGAAAGGTGTCAGCAGGTGCGCGGAGCCGGAGTCACCTAGTGCAG”, for which the binding signal is 3530 fluorescence intensity (a.u.).
In the case of “CGGGAGAGAAGCCCACGTCACTCCCATAAATGGATGTGGACGGAGTCACCTAGTGCAG”, the binding signal is 9320 fluorescence intensity (a.u.).
With “TGGCCGGAATCACACGCACAAGGTGCTGCGTCACCTATAACGGAGTCACCTAGTGCAG”, the binding signal was 9040 fluorescence intensity (a.u.).
Consider “AACCACGTATGCGCCACGTCATCCAAAACCGCCTTCAAAACGGAGTCACCTAGTGCAG”, for which the binding signal is 14400 fluorescence intensity (a.u.).
Then “TTGATGGAGATGGGAGTTGGTGCGGATGTCCTTGTCGCCCCGGAGTCACCTAGTGCAG”, with 3200 fluorescence intensity (a.u.); and “AGAAATTGAATTGCTTGCTACAGAGAAGCTAGAAGAGTTTCGGAGTCACCTAGTGCAG”, with 64800 fluorescence intensity (a.u.).
In the case of “GCAATTCACTCCAGTTCACTTTGCCAGCTTGTCTCTCTGACGGAGTCACCTAGTGCAG”, the binding signal was 3520 fluorescence intensity (a.u.).
With “TTAAAGAAATGGTTGGTGCTGCTCCGACTCCCTGTTTCCTCGGAGTCACCTAGTGCAG”, the binding signal was 16200 fluorescence intensity (a.u.).
Then “ATTGCGCAGGCGCAGCAATATTGAATGGCCCAAATGCTAGCGGAGTCACCTAGTGCAG”, with 23800 fluorescence intensity (a.u.).
The value for “TGCAAATTTTCAAAATCGACTACCAGTAGATGTTTACTCCCGGAGTCACCTAGTGCAG” was 14000 fluorescence intensity (a.u.); that for “TCACCAATCACCTGCCCTCACACCAACACGCCACGCGAACCGGAGTCACCTAGTGCAG” was 3750 fluorescence intensity (a.u.); that for “AAGCGCGCGCCTCGCCACCTCACCCGAAGAAATTCCCCACCGGAGTCACCTAGTGCAG” was 4140 fluorescence intensity (a.u.).
The value for “AATATTTACATTACTAAATTAGTTTTATTAAATTAATAATCGGAGTCACCTAGTGCAG” was 19800 fluorescence intensity (a.u.); that for “TATATCTAGTTTGCTCAGACCTACTGCTATTTCTTTCTGACGGAGTCACCTAGTGCAG” was 41200 fluorescence intensity (a.u.).
“CCATCTTCATCTCCATATCTTCTCCTCCTCGCGTCGGCAGCGGAGTCACCTAGTGCAG”: the binding signal was 3270 fluorescence intensity (a.u.).
Then “CTCCTCTCCGATGAAGACCTGCCACCGGTCTGAACCATCTCGGAGTCACCTAGTGCAG”, with 64300 fluorescence intensity (a.u.); and “GGATTTAACACTAGAGACCCTAATTTTGCTGCTCAGGCGACGGAGTCACCTAGTGCAG”, with 28500 fluorescence intensity (a.u.); and “ACATGTGGGTCCTGTTGACATGTAGGTGCCACCTTGGCATCGGAGTCACCTAGTGCAG”, with 4440 fluorescence intensity (a.u.).
The value for “AATAATGGGCTGAAAATATGTGACGCGAGGCGAGGGTCCCCGGAGTCACCTAGTGCAG” was 3260 fluorescence intensity (a.u.); that for “CACCCAAGAACCGGTGGTATTCTTTGGACACGAGAACTTTCGGAGTCACCTAGTGCAG” was 39100 fluorescence intensity (a.u.).
Then “TACTTTATTTTGATTTTCGTGGGAGGTGACGTGGGCGCTTCGGAGTCACCTAGTGCAG”, with 19300 fluorescence intensity (a.u.); and “AGAGGGACGTCGACGCGTGGTGCCGTGGTGGTGTCGCTCGCGGAGTCACCTAGTGCAG”, with 3400 fluorescence intensity (a.u.).
On to “TCTTTTGGTGGTTTCAGAAGCGGTTTTATCCTACGTGACACGGAGTCACCTAGTGCAG”, for which the binding signal was 4530 fluorescence intensity (a.u.).
As for “GCGCCACGTAGACGCCACGTCAGCCAAAACCGCCCTCCATCGGAGTCACCTAGTGCAG”, the binding signal is 52000 fluorescence intensity (a.u.).
Then “TTACTGGTGATATTTATTTTGACAAGTGCTTTTATTTGTACGGAGTCACCTAGTGCAG”, with 3930 fluorescence intensity (a.u.); and “CCCAGCTGTCTTTCCTCCAGGTCACCTGACAAATGTCACTCGGAGTCACCTAGTGCAG”, with 3950 fluorescence intensity (a.u.); and “TGTATTTGCTACCGTTTTCCAATATGTACCGTCATGTTTCCGGAGTCACCTAGTGCAG”, with 3920 fluorescence intensity (a.u.).
In the case of “AGAGGTTCAAACTGTATATGTTCTAGACCATTCACAAGCTCGGAGTCACCTAGTGCAG”, the binding signal is 64100 fluorescence intensity (a.u.).
Regarding “TGGGTGAGAGTTTGAACCCGAACATATGACACATCTATGTCGGAGTCACCTAGTGCAG”, the binding signal is 3270 fluorescence intensity (a.u.).
Then “TTATGATGTAATTAGGCTCAAAAGATTCGTCTCGCAATTTCGGAGTCACCTAGTGCAG”, with 44200 fluorescence intensity (a.u.).
Take “CTGCGTTACTTCGACATTGCCCGACGTGTTGACTGTGTTGCGGAGTCACCTAGTGCAG”: the binding signal was 4070 fluorescence intensity (a.u.).
Then “GGGCGGAGCTAGAATAAAATAAAGGAGGGTTCCACTCGTTCGGAGTCACCTAGTGCAG”, with 23100 fluorescence intensity (a.u.); and “TCTCCATAAGAGCACCCACCAACTCAGCCTCTCCTCCCATCGGAGTCACCTAGTGCAG”, with 3340 fluorescence intensity (a.u.).
